In all, about 33,000 sequences were measured (“E-score (-0.5 to 0.5)”: median about -0.012, highest 2% from about 0.27 on). The full list was thinned out, with the highest values kept by preference.
biological target: T1, Vhr1 (UniProt P40522); experiment: PBM E-score (8-mer binding enrichment) (E-score (-0.5 to 0.5)); higher = stronger / more preferred TF binding; settings: protein concentration: 200 nM; construct: GST-full length
T1 sequence: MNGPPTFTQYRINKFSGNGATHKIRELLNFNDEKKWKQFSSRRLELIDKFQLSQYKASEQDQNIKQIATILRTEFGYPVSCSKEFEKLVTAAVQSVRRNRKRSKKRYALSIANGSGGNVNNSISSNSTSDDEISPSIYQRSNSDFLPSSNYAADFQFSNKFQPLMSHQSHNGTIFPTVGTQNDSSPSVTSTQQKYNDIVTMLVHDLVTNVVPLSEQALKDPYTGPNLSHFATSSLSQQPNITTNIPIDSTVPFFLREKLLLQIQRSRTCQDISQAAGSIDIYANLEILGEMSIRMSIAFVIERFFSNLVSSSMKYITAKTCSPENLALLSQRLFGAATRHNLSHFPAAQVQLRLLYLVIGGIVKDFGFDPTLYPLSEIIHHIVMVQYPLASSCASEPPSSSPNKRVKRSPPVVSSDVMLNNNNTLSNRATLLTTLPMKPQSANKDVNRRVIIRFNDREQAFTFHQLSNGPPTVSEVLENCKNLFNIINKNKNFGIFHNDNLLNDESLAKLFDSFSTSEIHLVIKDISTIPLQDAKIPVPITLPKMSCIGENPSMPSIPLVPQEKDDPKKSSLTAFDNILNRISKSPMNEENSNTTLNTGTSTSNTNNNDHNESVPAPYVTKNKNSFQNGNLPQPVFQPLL
Outline: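 GST-tagged yeast TFs (full-length or DNA-binding domain) were made by PURExpress in vitro transcription/translation and applied at about 100-200 nM to universal all-10-mer Agilent arrays. The arrays were made double-stranded by primer extension, on fresh or once-stripped slides. Bound protein was detected with fluorescent anti-GST, and scans were normalised with masliner. Each ungapped eight-base word, pooled with its reverse complement, received an E-score (modified Wilcoxon-Mann-Whitney statistic) from the Universal PBM Analysis Suite.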

Question: How did the “PBM E-score” value turn out when GTGCGCGA was run?
Answer: 0.0151

Question: How did the “PBM E-score” value turn out when ACAACCCC was run?
Answer: -0.061

Question: Which “PBM E-score” value does the source give for GACACCTC here?
Answer: 0.0308

Question: With AATCATAG as the sequence, how does the “PBM E-score” value read?
Answer: 0.329

Question: How did the “PBM E-score” value turn out when AGTCAAGC was run?
Answer: 0.00212

Question: Which “PBM E-score” value does the source give for ACCTCGCA here?
Answer: -0.0858

Question: With CAACGCTA as the sequence, how does the “PBM E-score” value read?
Answer: -0.125

Question: For AAGTCGCC, which “PBM E-score” value is on record?
Answer: -0.0133

Question: For CATATCGG, which “PBM E-score” value is on record?
Answer: 0.0424

Question: For GGGACTAA, which “PBM E-score” value is on record?
Answer: -0.209

Question: Which “PBM E-score” value does the source give for GACGAGTA here?
Answer: 0.077

Question: For CCTCACGC, which “PBM E-score” value is on record?
Answer: 0.0696

Question: Which “PBM E-score” value does the source give for AACCTCAA here?
Answer: -0.195

Question: CTACTCCA was tested. Which “PBM E-score” value did it give?
Answer: -0.0498

Question: With CCAATTCC as the sequence, how does the “PBM E-score” value read?
Answer: -0.0792

Question: GGGAGTTA was tested. Which “PBM E-score” value did it give?
Answer: -0.144

Question: With ATATATCA as the sequence, how does the “PBM E-score” value read?
Answer: 0.0989

Question: Which “PBM E-score” value does the source give for CATCACAA here?
Answer: 0.0244

Question: How did the “PBM E-score” value turn out when ATGGAGTC was run?
Answer: 0.433

Question: With GCGCCAAC as the sequence, how does the “PBM E-score” value read?
Answer: -0.0311

Question: How did the “PBM E-score” value turn out when ACTCACCG was run?
Answer: 0.309

Question: With CTCGAGTC as the sequence, how does the “PBM E-score” value read?
Answer: 0.235

Question: For TAGTCATA, which “PBM E-score” value is on record?
Answer: 0.356

Question: CTCATGAC was tested. Which “PBM E-score” value did it give?
Answer: 0.326

Question: For ATGGGTGG, which “PBM E-score” value is on record?
Answer: 0.242

Question: With CCGAATGA as the sequence, how does the “PBM E-score” value read?
Answer: 0.166

Question: How did the “PBM E-score” value turn out when TATACTGA was run?
Answer: 0.309

Question: How did the “PBM E-score” value turn out when AACCCTCC was run?
Answer: -0.129

Question: For AACTGGGC, which “PBM E-score” value is on record?
Answer: -0.165

Question: With GAGAGTAA as the sequence, how does the “PBM E-score” value read?
Answer: 0.0595

Question: Which “PBM E-score” value does the source give for AGTCGGAC here?
Answer: -0.0678

Question: With ACACGGAA as the sequence, how does the “PBM E-score” value read?
Answer: -0.0284

Question: For AGTCACAC, which “PBM E-score” value is on record?
Answer: 0.415

Question: Which “PBM E-score” value does the source give for AGTCATGG here?
Answer: 0.458

Question: With ATAGATGC as the sequence, how does the “PBM E-score” value read?
Answer: -0.0668

Question: For ACACTATG, which “PBM E-score” value is on record?
Answer: 0.292

Question: How did the “PBM E-score” value turn out when ACCACATA was run?
Answer: 0.125

Question: For ACAGAGTC, which “PBM E-score” value is on record?
Answer: 0.296

Question: How did the “PBM E-score” value turn out when GCACTGAC was run?
Answer: 0.0316

Question: How did the “PBM E-score” value turn out when ATTGATTG was run?
Answer: 0.0691

Question: GGTCGCGA was tested. Which “PBM E-score” value did it give?
Answer: 0.194

Question: Which “PBM E-score” value does the source give for ACTATGAC here?
Answer: 0.286

Question: How did the “PBM E-score” value turn out when GCGAGCAA was run?
Answer: -0.12

Question: How did the “PBM E-score” value turn out when ATTCAGTG was run?
Answer: 0.0826

Question: CAGGAATG was tested. Which “PBM E-score” value did it give?
Answer: 0.0121

Question: How did the “PBM E-score” value turn out when GCGGGCTA was run?
Answer: -0.119

Question: How did the “PBM E-score” value turn out when GTACTCAC was run?
Answer: 0.263

Question: With CCCTATCC as the sequence, how does the “PBM E-score” value read?
Answer: -0.0379

Question: With AACCGCGA as the sequence, how does the “PBM E-score” value read?
Answer: 0.278

Question: For ATTGATTC, which “PBM E-score” value is on record?
Answer: 0.171

Question: For CTGACTTC, which “PBM E-score” value is on record?
Answer: 0.195

Question: AGTTAGGC was tested. Which “PBM E-score” value did it give?
Answer: -0.144

Question: For CACTCCTA, which “PBM E-score” value is on record?
Answer: -0.262

Question: Which “PBM E-score” value does the source give for ATGAACCG here?
Answer: 0.0189

Question: Which “PBM E-score” value does the source give for ACACTATC here?
Answer: 0.151

Question: How did the “PBM E-score” value turn out when ATGCTGTG was run?
Answer: 0.116

Question: For AGTCGCAG, which “PBM E-score” value is on record?
Answer: 0.24

Question: Which “PBM E-score” value does the source give for GGGAGTAA here?
Answer: 0.0449

Question: CATGTTCG was tested. Which “PBM E-score” value did it give?
Answer: 0.0242

Question: AGGGTGGG was tested. Which “PBM E-score” value did it give?
Answer: 0.282

Question: For TATAGTAA, which “PBM E-score” value is on record?
Answer: 0.15

Question: How did the “PBM E-score” value turn out when CACAGCCC was run?
Answer: -0.0755

Question: GGCAAGCA was tested. Which “PBM E-score” value did it give?
Answer: -0.224

Question: Which “PBM E-score” value does the source give for GTTGAGTA here?
Answer: 0.147

Question: How did the “PBM E-score” value turn out when GACTATAA was run?
Answer: 0.0359

Question: Which “PBM E-score” value does the source give for ACATGCCA here?
Answer: 0.0538

Question: With AATCAAGG as the sequence, how does the “PBM E-score” value read?
Answer: 0.0679

Question: With ACGTCACC as the sequence, how does the “PBM E-score” value read?
Answer: -0.0531

Question: With AACGACTC as the sequence, how does the “PBM E-score” value read?
Answer: 0.292

Question: GGTGACGA was tested. Which “PBM E-score” value did it give?
Answer: 0.113

Question: AGGATTCA was tested. Which “PBM E-score” value did it give?
Answer: -0.0305

Question: Which “PBM E-score” value does the source give for CTGGCTCC here?
Answer: 0.0343

Question: How did the “PBM E-score” value turn out when CTGATGAC was run?
Answer: 0.19

Question: TGATGGAA was tested. Which “PBM E-score” value did it give?
Answer: 0.0625

Question: For ACTTAGAC, which “PBM E-score” value is on record?
Answer: -0.127

Question: Which “PBM E-score” value does the source give for CGCGACGC here?
Answer: -0.00297

Question: For AACACACG, which “PBM E-score” value is on record?
Answer: 0.00318

Question: For ATGTCTCA, which “PBM E-score” value is on record?
Answer: 0.297

Question: For CGTCAACG, which “PBM E-score” value is on record?
Answer: -0.0358

Question: With ATGAGTCG as the sequence, how does the “PBM E-score” value read?
Answer: 0.462

Question: Which “PBM E-score” value does the source give for AATATATG here?
Answer: 0.19

Question: Which “PBM E-score” value does the source give for CAACCGCC here?
Answer: -0.102

Question: AGCGACTC was tested. Which “PBM E-score” value did it give?
Answer: 0.314

Question: How did the “PBM E-score” value turn out when CATACTCG was run?
Answer: 0.18

Question: Which “PBM E-score” value does the source give for CTATCATA here?
Answer: 0.164

Question: CAACAATG was tested. Which “PBM E-score” value did it give?
Answer: 0.168

Question: With AACAGTCA as the sequence, how does the “PBM E-score” value read?
Answer: 0.192

Question: Which “PBM E-score” value does the source give for ATGATTAA here?
Answer: 0.264

Question: For AGTGTGAG, which “PBM E-score” value is on record?
Answer: 0.147

Question: Which “PBM E-score” value does the source give for AATTAGTA here?
Answer: 0.146

Question: Which “PBM E-score” value does the source give for CCTGAGTC here?
Answer: 0.461

Question: With CCTCCCAA as the sequence, how does the “PBM E-score” value read?
Answer: -0.246

Question: For TCCCACCA, which “PBM E-score” value is on record?
Answer: -0.112

Question: With AATGAGCC as the sequence, how does the “PBM E-score” value read?
Answer: -0.00477

Question: How did the “PBM E-score” value turn out when GCGACTAC was run?
Answer: 0.341

Question: How did the “PBM E-score” value turn out when ACCGGACG was run?
Answer: 0.283

Question: AGGAATCG was tested. Which “PBM E-score” value did it give?
Answer: 0.0478

Question: For ACCAACAG, which “PBM E-score” value is on record?
Answer: 0.046

Question: How did the “PBM E-score” value turn out when CCTGATTA was run?
Answer: 0.158

Question: With AACACACC as the sequence, how does the “PBM E-score” value read?
Answer: 0.27

Question: With AACGACTT as the sequence, how does the “PBM E-score” value read?
Answer: -0.216

Question: How did the “PBM E-score” value turn out when TACGATGA was run?
Answer: 0.11

Question: GCATTGAA was tested. Which “PBM E-score” value did it give?
Answer: -0.0212

Question: How did the “PBM E-score” value turn out when GATGTATA was run?
Answer: 0.242

Question: With GCCTAACA as the sequence, how does the “PBM E-score” value read?
Answer: 0.026

Question: CGTGGGAG was tested. Which “PBM E-score” value did it give?
Answer: 0.0618

Question: For AGTACTCA, which “PBM E-score” value is on record?
Answer: 0.171

Question: CCACTCAA was tested. Which “PBM E-score” value did it give?
Answer: 0.133

Question: With ACTCATGG as the sequence, how does the “PBM E-score” value read?
Answer: 0.317

Source: the supplement of paper PMC3334620
